# Data published in ChEMBL document CHEMBL3433997, “St. Jude Leishmania screening dataset” (2016).
# Target: Hexose transporter 1 (Plasmodium falciparum) (UniProt O97467)
# Test: ST_JUDE_LEISH: Cytotoxicity at 2uM final concentration against transgenic Leishmania Mexicana promastigotes LmPfHT that are glucose transport deficient and complemented with the Plasmodium falciparum hexose transporter. Activity is measured by DNA content using SYBR green in vitro
# Format: functional
row,Structure (SMILES),inhibition
1,O=C(Nc1ccccc1Br)N[C@@H]1CCN(c2ccnc3ccccc23)C1,5.95%
2,CCCCOC(=O)c1ccc(Nc2cc(C)nc3ccc(OC)cc23)cc1,12.5%
3,N#Cc1ccc(NC(=O)Nc2ccc3c(c2)CCN(C2CCC2)CC3)cc1,4.41%
4,CN(C)c1c(CNCCCCCCNCc2ccc3ccccc3c2N(C)C)ccc2ccccc12,8.66%
5,O=C(CSc1nccn1C1CCCCC1)Nc1cc(C(F)(F)F)ccc1Cl,9.47%
6,CN1CCCC(CN2CCN(Cc3ccc(-c4cccc(-c5nc6ccccc6[nH]5)c4)cc3)CC2)C1 (stereo not drawn),2.47%
7,Cc1ccc(-c2cnc(N)c3cc(-c4ccnc(N)n4)ccc23)cc1,-2.15%
8,COc1ccc2c(=NN=Cc3ccc(F)cc3)cc(C)[nH]c2c1,11%
9,O=C(Nc1ccc(SC(F)(F)F)cc1)Nc1ccnc2ccccc12,-0.22%
10,CC(CNC(=O)[C@H]1CNCCN1C(=O)CCCc1ccccc1)c1ccccc1 (stereo partly drawn),-1.25%
11,Nc1nccc2ccc(-c3cccc4ncccc34)cc12,0.04%
12,CCCCCn1c(Sc2ccc(C#N)c([N+](=O)[O-])c2)nnc1-c1ccccc1,9.62%
13,Cc1cnc(Nc2cccnc2)nc1Nc1ccccc1C(=O)NC(C)C,1.12%
14,CN(C)CCOc1ccc(-c2cc(-c3ccnc(N)n3)c(-c3ccc(Cl)c(O)c3)o2)cc1,1.5%
15,C[C@@H](CNc1ccnc(Nc2ccc3[nH]c(=O)[nH]c3c2)n1)c1ccccc1,-0.02%
16,Oc1cc(-c2nc(C3(CNCc4ccc(Cl)cc4)CCCCC3)[nH]c2-c2ccncc2)ccc1Cl,5.35%
17,CCOc1ccc2ccccc2c1CNCCCCCCNCc1c(OCC)ccc2ccccc12,6.69%
18,CCCCN(CCCC)Cc1cc(Nc2ccnc3cc(Cl)ccc23)ccc1O,8.01%
19,COc1ccccc1C(C)NCC(=O)Nc1cccc(C(=O)Nc2cccc(C(F)(F)F)c2)c1 (stereo not drawn),-0.5%
20,Cc1nc(-c2cccc(Nc3nccc(NCC(O)c4ccccc4C)n3)c2)cs1 (stereo not drawn),3.57%

row,Structure (SMILES),inhibition
1,CNC(=O)Cc1ccc(C(=O)Nc2cccc(-c3cccc(-c4nc5cc(C(F)(F)F)ccc5[nH]4)c3)c2)cc1,0.81%
2,Cc1cc(=NN=Cc2ccc(F)cc2)c2ccc(C(F)(F)F)cc2[nH]1,4.59%
3,COc1ccc2nccc([C@@H](O)CN3CCC(NCCNc4ccccn4)CC3)c2c1,9.69%
4,Clc1ccc(CNCCCCCCNCc2ccc(Cl)cc2)cc1,1.71%
5,CN(c1ncc(-c2cccc(CNCc3ccccc3O)c2)cn1)C1CCCCC1,-0.2%
6,C=CCn1c(=N)n(CC(O)c2ccc(Cl)c(Cl)c2)c2ccccc21 (stereo not drawn),3.84%
7,Cc1ccc(Oc2ccccc2NC(=O)CCc2nc3ccccc3c(=O)[nH]2)cc1,0.95%
8,CN1CCN(c2ccc(Nc3ncc(C#N)c(Nc4ccccc4C(N)=O)n3)cc2)CC1,81.4%
9,CCOc1c(C)cc(C(F)(F)F)cc1CNCCCNc1cc(=O)c2ccccc2[nH]1,5.03%
10,O=C(NC1CCN(Cc2ccccc2)CC1)c1ccc(-c2nc3cc4ccccc4cc3[nH]2)s1,2.65%
11,O=C(NC1CC1c1ccccc1)N(CCCn1ccnc1)Cc1csc(-c2ccc(CNCc3ccccc3)cc2)n1 (stereo not drawn),1%
12,Cc1nn(-c2ccccc2)c2c1C(c1ccc(C(C)C)cc1)N1C(=N2)N(Cc2ccccc2)c2ccccc21 (stereo not drawn),2.86%
13,COc1ccc(C2C(C(=O)Nc3cc(Cl)c(OC)cc3OC)c3ccccc3C(=O)N2C)cc1 (stereo not drawn),1.49%
14,CNC(=O)c1c(NC(=O)c2cccs2)sc2c1CCCC2,1.4%
15,CC(C)OCCCNC(=O)c1nc(-c2cccc(C(F)(F)F)c2)sc1C(C)C,4.03%
16,COc1cc(-c2nc(-c3ccccc3)c(-c3ccccc3)[nH]2)cc(OC)c1O,-0.87%
17,N#Cc1ccc(C2CCN(CC[C@H](N)Cc3ccc(Cl)s3)CC2)cc1,10.7%
18,CCOc1cc(C)ccc1C1CCN(CCCCNC(=O)c2ccc(-c3ccc(Cl)cn3)cc2)CC1,-0.06%
19,CCCNCc1ccc(-c2ccc(CN(CCOC)C(=O)c3ccco3)cc2)nc1,0.17%

# Target: Glucose transporter (Leishmania mexicana) (UniProt O61059)
# Test: ST_JUDE_LEISH: Cytotoxicity at 2uM final concentration against transgenic Leishmania Mexicana promastigotes LmGT2 that are glucose transport deficient and complemented with the L. Mexicana glucose transporter 2. Activity is measured by DNA content using SYBR green in vitro
# Format: functional
row,Structure (SMILES),inhibition
1,O=C(Nc1ccccc1Br)N[C@@H]1CCN(c2ccnc3ccccc23)C1,3.01%
2,CCCCOC(=O)c1ccc(Nc2cc(C)nc3ccc(OC)cc23)cc1,6.35%
3,N#Cc1ccc(NC(=O)Nc2ccc3c(c2)CCN(C2CCC2)CC3)cc1,3.26%
4,CN(C)c1c(CNCCCCCCNCc2ccc3ccccc3c2N(C)C)ccc2ccccc12,7.38%
5,O=C(CSc1nccn1C1CCCCC1)Nc1cc(C(F)(F)F)ccc1Cl,7.3%
6,CN1CCCC(CN2CCN(Cc3ccc(-c4cccc(-c5nc6ccccc6[nH]5)c4)cc3)CC2)C1 (stereo not drawn),3.47%
7,Cc1ccc(-c2cnc(N)c3cc(-c4ccnc(N)n4)ccc23)cc1,-1.88%
8,COc1ccc2c(=NN=Cc3ccc(F)cc3)cc(C)[nH]c2c1,11.6%
9,O=C(Nc1ccc(SC(F)(F)F)cc1)Nc1ccnc2ccccc12,-2.28%
10,CC(CNC(=O)[C@H]1CNCCN1C(=O)CCCc1ccccc1)c1ccccc1 (stereo partly drawn),-0.23%
11,Nc1nccc2ccc(-c3cccc4ncccc34)cc12,1.15%
12,CCCCCn1c(Sc2ccc(C#N)c([N+](=O)[O-])c2)nnc1-c1ccccc1,4.33%
13,Cc1cnc(Nc2cccnc2)nc1Nc1ccccc1C(=O)NC(C)C,2.25%
14,CN(C)CCOc1ccc(-c2cc(-c3ccnc(N)n3)c(-c3ccc(Cl)c(O)c3)o2)cc1,2.71%
15,C[C@@H](CNc1ccnc(Nc2ccc3[nH]c(=O)[nH]c3c2)n1)c1ccccc1,-0.41%
16,Oc1cc(-c2nc(C3(CNCc4ccc(Cl)cc4)CCCCC3)[nH]c2-c2ccncc2)ccc1Cl,5.4%
17,CCOc1ccc2ccccc2c1CNCCCCCCNCc1c(OCC)ccc2ccccc12,4.92%
18,CCCCN(CCCC)Cc1cc(Nc2ccnc3cc(Cl)ccc23)ccc1O,4.18%
19,COc1ccccc1C(C)NCC(=O)Nc1cccc(C(=O)Nc2cccc(C(F)(F)F)c2)c1 (stereo not drawn),4.16%
20,Cc1nc(-c2cccc(Nc3nccc(NCC(O)c4ccccc4C)n3)c2)cs1 (stereo not drawn),3.17%

row,Structure (SMILES),inhibition
1,CNC(=O)Cc1ccc(C(=O)Nc2cccc(-c3cccc(-c4nc5cc(C(F)(F)F)ccc5[nH]4)c3)c2)cc1,-0.97%
2,Cc1cc(=NN=Cc2ccc(F)cc2)c2ccc(C(F)(F)F)cc2[nH]1,1.74%
3,COc1ccc2nccc([C@@H](O)CN3CCC(NCCNc4ccccn4)CC3)c2c1,6.24%
4,Clc1ccc(CNCCCCCCNCc2ccc(Cl)cc2)cc1,-1.04%
5,CN(c1ncc(-c2cccc(CNCc3ccccc3O)c2)cn1)C1CCCCC1,0.12%
6,C=CCn1c(=N)n(CC(O)c2ccc(Cl)c(Cl)c2)c2ccccc21 (stereo not drawn),0.9%
7,Cc1ccc(Oc2ccccc2NC(=O)CCc2nc3ccccc3c(=O)[nH]2)cc1,2.88%
8,CN1CCN(c2ccc(Nc3ncc(C#N)c(Nc4ccccc4C(N)=O)n3)cc2)CC1,55.1%
9,CCOc1c(C)cc(C(F)(F)F)cc1CNCCCNc1cc(=O)c2ccccc2[nH]1,5.79%
10,O=C(NC1CCN(Cc2ccccc2)CC1)c1ccc(-c2nc3cc4ccccc4cc3[nH]2)s1,4.03%
11,O=C(NC1CC1c1ccccc1)N(CCCn1ccnc1)Cc1csc(-c2ccc(CNCc3ccccc3)cc2)n1 (stereo not drawn),3.57%
12,Cc1nn(-c2ccccc2)c2c1C(c1ccc(C(C)C)cc1)N1C(=N2)N(Cc2ccccc2)c2ccccc21 (stereo not drawn),1.85%
13,COc1ccc(C2C(C(=O)Nc3cc(Cl)c(OC)cc3OC)c3ccccc3C(=O)N2C)cc1 (stereo not drawn),-1.07%
14,CNC(=O)c1c(NC(=O)c2cccs2)sc2c1CCCC2,1.44%
15,CC(C)OCCCNC(=O)c1nc(-c2cccc(C(F)(F)F)c2)sc1C(C)C,4.46%
16,COc1cc(-c2nc(-c3ccccc3)c(-c3ccccc3)[nH]2)cc(OC)c1O,-1.53%
17,N#Cc1ccc(C2CCN(CC[C@H](N)Cc3ccc(Cl)s3)CC2)cc1,15.8%
18,CCOc1cc(C)ccc1C1CCN(CCCCNC(=O)c2ccc(-c3ccc(Cl)cn3)cc2)CC1,-0.83%
19,CCCNCc1ccc(-c2ccc(CN(CCOC)C(=O)c3ccco3)cc2)nc1,2.77%
